Source: PubChem (several laboratories)
CRFBP-R2 block: antagonists of CRF-BP/CRF-R2 complex, primary screen, cell-based, HEK293, calcium dye fluorescence, uHTS. 0.59% of 350,000 active. AID 588475, 2011. inhibition, % at 11.8 µM. CRF-induced calcium fluorescence;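 active = inhibition of the ligand-induced calcium signal above about 50% at the single tested concentration, limit read from the data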
ABHD5-PLIN5 inh: ABHD5-PLIN5 interaction inhibitors, primary screen, cell lysate, split luciferase complementation, luminescence; Perilipin-5 (Homo sapiens) + 1-acylglycerol-3-phosphate O-acyltransferase ABHD5 (Homo …; Split G. princeps luciferase complementation, 4 h; inhibition, % at 4 µM; 0.78% of 360,000 active; AID 602281, 2012;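 active = inhibition above the mean inhibition across every tested compound plus 3 SD, cut at about 22% in these data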;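 note: 0% = DMSO only wells and the 100% control is not disclosed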
TLR4-MyD88 BLA: inhibitors of TLR4-MyD88 association in cells, primary screen, cell-based, HeLa CL3-4, BLA complementation, FRET ratio. Toll-like receptor 4 (Homo sapiens) + Myeloid differentiation primary response protein …. HeLa CL3-4 TLR4/MyD88 BLA complementation. inhibition, % at 8.4 µM. 0.18% of 200,000 active. AID 861, 2007; in the data active = inhibition above about 25%;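 note: 0% = vehicle and 100% = reference inhibitor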
TLR9-MyD88 inh: inhibitors of TLR9-MyD88 association in cells, primary screen, cell-based, CHO, BLA complementation, fluorescence. inhibition, % at 4.98 µM. Toll-like receptor 9 (Homo sapiens) + Myeloid differentiation primary response protein …. CCF4 FRET ratio. 0.21% of 340,000 active;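 active = inhibition above the mean over all tested compounds plus 3 SD, cut at about 21% in these data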;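 note: 0% = DMSO only wells and 100% = clavulanate BLA inhibitor control wells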
NOD2 RIPK2 PPI: NOD2-RIPK2 binding disruptors in cells, primary screen, fluorescence, CHO cells, BLA complementation; Receptor-interacting serine/threonine-protein kinase 2 (Homo sapiens), O43353; CCF4 ratio; inhibition, % at 4.98 µM; 0.38% of 360,000 active; AID 624267, 2012; in the data active = inhibition above about 21%;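 note: 0% = vehicle only and 100% = reference blocker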
Target sequence (O43353 whole entry, looked up): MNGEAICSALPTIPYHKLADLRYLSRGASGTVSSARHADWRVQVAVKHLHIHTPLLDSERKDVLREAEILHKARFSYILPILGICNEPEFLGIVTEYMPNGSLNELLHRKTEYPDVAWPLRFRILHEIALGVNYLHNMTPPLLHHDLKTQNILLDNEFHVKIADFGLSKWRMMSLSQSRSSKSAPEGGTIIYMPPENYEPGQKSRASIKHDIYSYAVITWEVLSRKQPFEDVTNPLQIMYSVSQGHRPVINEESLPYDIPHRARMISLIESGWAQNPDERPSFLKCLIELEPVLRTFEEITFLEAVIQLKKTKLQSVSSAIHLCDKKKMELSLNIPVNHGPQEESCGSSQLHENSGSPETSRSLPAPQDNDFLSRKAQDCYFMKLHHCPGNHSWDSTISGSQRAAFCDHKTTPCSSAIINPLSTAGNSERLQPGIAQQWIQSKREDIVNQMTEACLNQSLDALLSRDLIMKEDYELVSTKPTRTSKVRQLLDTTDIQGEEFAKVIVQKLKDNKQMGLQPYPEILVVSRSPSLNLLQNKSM
HTR2A ag: mouse Htr2a agonists via beta-arrestin recruitment, primary screen, cell-based, luminescence; CHO-K1 mHTR2A beta-arrestin complementation; percent of 30 µM serotonin response; AID 624169, 2012; 5-hydroxytryptamine receptor 2A (Mus musculus), P35363; 0.66% of 360,000 active; activation, % at 7.6 µM;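 active = activation above a run cutoff, the mean activation of all tested compounds plus 3 SD, cut at about 14% in these data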;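 note: 0% = plate median of compound wells and 100% = 30 µM serotonin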
ABHD5-PLIN5 conf: ABHD5-PLIN5 interaction inhibitors, confirmation, biochemical, luminescence; 67% of 2,200 active; AID 651612, 2012; inhibition, % at 4 µM; shares compounds with ABHD5-PLIN5 inh; in the data active = inhibition above about 23%;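 note: 0% = DMSO vehicle wells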
HNF4 counter: HNF4 dimerization inhibitors, counter-screen for ABHD5-PLIN5 interaction inhibitor project, biochemical, split-luciferase complementation, luminescence. shares compounds with ABHD5-PLIN5 inh. inhibition, % at 4 µM. 77% of 2,200 active;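 active = mean inhibition across replicate wells exceeding the computed hit threshold, cut at about 13% in these data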;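 note: light from luciferase halves that rejoin when HNF4 fusion proteins dimerize; 0% = DMSO only wells and the 100% control is not given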
Numbers without * were called inactive. A selection: hits, their analogues and other compounds. The true share with any hit is near 2.4%.

COC(=O)C1=Nc2ccccc2/C1=C\c1c(O)n(-c2ccc(Br)cc2)c(=O)[nH]c1=O was read as CRFBP-R2 block -20, ABHD5-PLIN5 inh 19, TLR4-MyD88 BLA -1, TLR9-MyD88 inh 6, NOD2 RIPK2 PPI -6 and HTR2A ag 2.
CN1C(=O)C(=Cc2cccnc2)C(=O)N(C)C1=O was read as CRFBP-R2 block 0, ABHD5-PLIN5 inh 27*, TLR9-MyD88 inh -5, NOD2 RIPK2 PPI -14, HTR2A ag -3, ABHD5-PLIN5 conf 37* and HNF4 counter 49*.
`CCOc1ccc(-c2cc(C)[n+](CCc3ccc(OC)c(OC)c3)c(-c3ccc(OCC)cc3)c2)cc1` gave CRFBP-R2 block 1, ABHD5-PLIN5 inh 24*, TLR9-MyD88 inh 4, NOD2 RIPK2 PPI -6, HTR2A ag 2, ABHD5-PLIN5 conf 7 and HNF4 counter 10.
For O=c1[nH]c(=O)n(-c2cccc(F)c2)c(O)c1/C=C1\C=Nc2ccccc21 the results were CRFBP-R2 block -56, ABHD5-PLIN5 inh 16, TLR9-MyD88 inh -5, NOD2 RIPK2 PPI 3 and HTR2A ag -3.
`Cn1c(O)c(/C=C2\C=Nc3ccccc32)c(=O)n(C)c1=O` gave CRFBP-R2 block -18, ABHD5-PLIN5 inh 35*, TLR9-MyD88 inh 0, NOD2 RIPK2 PPI -3, HTR2A ag 0, ABHD5-PLIN5 conf 7 and HNF4 counter 17*.
O=C(Cc1cc(=O)oc2cc(O)ccc12)NN=Cc1ccc(N(CCCl)CCCl)cc1 was read as CRFBP-R2 block 6, ABHD5-PLIN5 inh -4, TLR9-MyD88 inh -3, NOD2 RIPK2 PPI -4 and HTR2A ag 0.
Screening COC(=O)c1nc(-c2ccc3c(n2)C(=O)C(N)=C(OC)C3=O)c(N)c(-c2ccc(OC)c(OC)c2O)c1C returned CRFBP-R2 block -8, ABHD5-PLIN5 inh 25*, TLR9-MyD88 inh -14, NOD2 RIPK2 PPI 3, HTR2A ag 7, ABHD5-PLIN5 conf -16 and HNF4 counter 14*.
Cc1cc(C)n(-c2ccc(NN=C(C#N)C#N)cc2)n1 was read as CRFBP-R2 block 38, ABHD5-PLIN5 inh 44*, TLR9-MyD88 inh -6, NOD2 RIPK2 PPI -6, HTR2A ag 4, ABHD5-PLIN5 conf 49* and HNF4 counter 43*.
For O=C1CC(=O)N(c2ccccc2F)C(=O)N1 the results were CRFBP-R2 block -8, ABHD5-PLIN5 inh 23*, TLR9-MyD88 inh -16, NOD2 RIPK2 PPI 3, HTR2A ag 6, ABHD5-PLIN5 conf 12 and HNF4 counter 70*.
`O=C1NC(=O)N(c2ccc(F)cc2)C(=O)/C1=C/c1ccc(N2CCOCC2)cc1` gave CRFBP-R2 block -19, ABHD5-PLIN5 inh 21, TLR4-MyD88 BLA -22, TLR9-MyD88 inh 1, NOD2 RIPK2 PPI 4 and HTR2A ag 6.
For COC(=O)C1=C(c2ccc3ccccc3c2)C[C@@H]2CC[C@H]1N2C(=O)NCc1ccc(C(F)(F)F)cc1 the results were CRFBP-R2 block -6, ABHD5-PLIN5 inh -7, TLR9-MyD88 inh -1, NOD2 RIPK2 PPI -5 and HTR2A ag -7.
For O=C1NC(=S)NC(=O)C1=Cc1cccn1-c1ccc(O)cc1 the results were CRFBP-R2 block -6, ABHD5-PLIN5 inh 24*, TLR4-MyD88 BLA 12, TLR9-MyD88 inh -3, NOD2 RIPK2 PPI -10, HTR2A ag 0, ABHD5-PLIN5 conf 91* and HNF4 counter 95*.
Screening O=C(/C=C/c1ccc2c(c1)OCO2)c1c(O)n(CCc2ccccc2)c(=O)[nH]c1=O returned CRFBP-R2 block -15, ABHD5-PLIN5 inh 1, NOD2 RIPK2 PPI -15 and HTR2A ag 5.
`CN1C(=O)C(=Cc2ccc(N3CCCCCC3)cc2)C(=O)N(C)C1=O` gave CRFBP-R2 block -8, ABHD5-PLIN5 inh 8, TLR9-MyD88 inh 5, NOD2 RIPK2 PPI -3 and HTR2A ag 0.
Cc1ccc(N2C(=O)NC(=O)/C(=C\c3ccc(N4CCOCC4)cc3)C2=O)cc1 was read as CRFBP-R2 block -2, ABHD5-PLIN5 inh 17, TLR4-MyD88 BLA 10, TLR9-MyD88 inh -1, NOD2 RIPK2 PPI -15 and HTR2A ag 0.
`N#CC(C#N)=NNc1ccc(-n2ccc(C(F)(F)F)n2)cc1` gave CRFBP-R2 block 34, ABHD5-PLIN5 inh 58*, TLR9-MyD88 inh 8, NOD2 RIPK2 PPI -8, HTR2A ag 11, ABHD5-PLIN5 conf 83* and HNF4 counter 71*.
For O=C(O)c1ccc(-n2c(O)c(/C=C3\C=Nc4ccccc43)c(=O)[nH]c2=O)cc1 the results were CRFBP-R2 block 3, ABHD5-PLIN5 inh 29*, TLR9-MyD88 inh -4, NOD2 RIPK2 PPI -4, HTR2A ag 11, ABHD5-PLIN5 conf 32* and HNF4 counter 54*.
For COc1ccc(-n2nnnc2C(CCc2ccccc2)N2CCC(n3c(=O)[nH]c4ccccc43)CC2)cc1 (stereo not drawn) the results were ABHD5-PLIN5 inh 10, NOD2 RIPK2 PPI -12 and HTR2A ag 8.
CN1C(=O)C(=Cc2ccccc2OS(=O)(=O)c2ccccc2)C(=O)N(C)C1=O was read as CRFBP-R2 block -8, ABHD5-PLIN5 inh 45*, TLR9-MyD88 inh -5, NOD2 RIPK2 PPI -3, HTR2A ag 1, ABHD5-PLIN5 conf 76* and HNF4 counter 74*.
Cc1cc(C)c(S(=O)(=O)N2Cc3ccccc3-n3nncc3C2)c(C)c1 was read as CRFBP-R2 block -2, ABHD5-PLIN5 inh 0, TLR9-MyD88 inh 4, NOD2 RIPK2 PPI 14 and HTR2A ag -4.
Screening CCN(CC)S(=O)(=O)c1ccc(NN=C(C#N)C#N)cc1 returned CRFBP-R2 block 41, ABHD5-PLIN5 inh 26*, TLR4-MyD88 BLA 1, TLR9-MyD88 inh 6, NOD2 RIPK2 PPI -23, HTR2A ag 1, ABHD5-PLIN5 conf 44* and HNF4 counter 35*.
O=c1[nH]c2ccccc2n1C1CCN(Cc2ccc(-c3nc4ccc(F)cc4nc3-c3ccccc3)cc2)CC1 was read as ABHD5-PLIN5 inh 7, NOD2 RIPK2 PPI -12 and HTR2A ag -7.
`CCCCn1c(NC(=O)c2ccco2)c(C(=O)OCC)c2nc3ccccc3nc21` gave CRFBP-R2 block -4, ABHD5-PLIN5 inh 31*, TLR4-MyD88 BLA 10, TLR9-MyD88 inh -13, NOD2 RIPK2 PPI 1, HTR2A ag -5, ABHD5-PLIN5 conf 41* and HNF4 counter 62*.
